Assay outcomes (PubChem BioAssay)
This is a sample that favours compounds with a hit; in the whole collection about 3.8% have one here.
Gli-Sufu block: Gli-Sufu pathway antagonism; Sufu-KO-LIGHT fibroblasts, Gli luciferase reporter luminescence; inhibition, % at 5 µM; hit rate 0.74% among 340,000; AID 588413;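 active means inhibition above about 55%, limit read from the data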;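 further: 0% = DMSO-treated cells and 100% = wells with medium but no cells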
Jurkat NFkB inh: inhibitors of the PMA/ionomycin-induced NF-kB reporter in Jurkat cells. PMA/ionomycin-induced NF-kB luciferase reporter, luminescence. inhibition, % at 4 µM. hit rate 0.53% among 330,000; in the data active means inhibition above about 50%
Mdm2-MdmX inh: human Mdm2/MdmX binding inhibition | O15151+Q00987 | SaOS-2 split-luciferase Mdm2/MdmX complementation, luminescence | inhibition, % at 8 µM | hit rate 3% among 330,000;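 active means inhibition of at least 50% at 8 µM in the primary screen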
Target sequence (O15151 whole entry, looked up): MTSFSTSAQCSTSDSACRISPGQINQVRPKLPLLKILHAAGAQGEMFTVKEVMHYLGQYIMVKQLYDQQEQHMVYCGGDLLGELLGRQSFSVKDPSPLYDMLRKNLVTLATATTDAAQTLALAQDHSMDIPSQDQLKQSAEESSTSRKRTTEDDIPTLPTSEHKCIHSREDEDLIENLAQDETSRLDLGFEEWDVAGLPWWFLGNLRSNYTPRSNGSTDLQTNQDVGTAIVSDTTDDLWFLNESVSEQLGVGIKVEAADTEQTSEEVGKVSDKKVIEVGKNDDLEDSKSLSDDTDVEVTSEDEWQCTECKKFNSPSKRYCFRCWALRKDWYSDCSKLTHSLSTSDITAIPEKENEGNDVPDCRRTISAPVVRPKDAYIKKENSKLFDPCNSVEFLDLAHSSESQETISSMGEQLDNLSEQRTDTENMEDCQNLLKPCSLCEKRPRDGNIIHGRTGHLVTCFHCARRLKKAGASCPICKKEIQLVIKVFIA
Target sequence (Q00987 whole entry, looked up): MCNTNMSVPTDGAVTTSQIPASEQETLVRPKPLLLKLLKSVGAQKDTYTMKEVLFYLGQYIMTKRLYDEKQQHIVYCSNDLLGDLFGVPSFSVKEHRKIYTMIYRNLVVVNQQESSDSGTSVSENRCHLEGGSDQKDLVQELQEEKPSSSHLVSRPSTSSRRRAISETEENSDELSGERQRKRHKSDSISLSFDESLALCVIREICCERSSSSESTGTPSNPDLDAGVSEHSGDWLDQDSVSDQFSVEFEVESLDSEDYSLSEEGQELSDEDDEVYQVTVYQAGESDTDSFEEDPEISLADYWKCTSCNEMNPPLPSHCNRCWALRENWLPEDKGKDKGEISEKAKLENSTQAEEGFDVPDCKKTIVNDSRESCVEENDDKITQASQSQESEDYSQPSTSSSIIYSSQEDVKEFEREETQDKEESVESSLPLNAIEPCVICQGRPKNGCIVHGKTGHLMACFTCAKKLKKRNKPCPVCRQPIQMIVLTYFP
Shn3 3UTR inh: Schnurri-3 reporter inhibition in Clone20 osteoblasts; hit rate 0.52% among 360,000; Clone20 osteoblast Shn3 3'UTR firefly luciferase, 24 h; AID 588674; inhibition, % at 12.5 µM;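 active means mean inhibition of at least 75% with every replicate also reaching 75%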;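 further: 0% = median of neutral control wells and 100% = pilot-screen positive control compound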
697 NFkB inh: lowers PMA/ionomycin-induced NF-kB signal in 697 B cells | 697 B-cell NF-kB luciferase reporter, 16 h | inhibition, % at 4 µM | hit rate 0.33% among 330,000 | AID 435022; in the data active means inhibition above about 35%
Mdm2 MdmX conf: human Mdm2/MdmX binding inhibition, confirmed; shares compounds with Mdm2-MdmX inh; luminescent assay; inhibition, % at 8 µM; hit rate 55% among 10,000; in the data active means inhibition above about 40%
Full FLuc ctr: full-length luciferase inhibition in Mdm2/MdmX counter-screen; shares compounds with Mdm2-MdmX inh; SaOS-2 full-length luciferase counterscreen, luminescence; inhibition, % at 8 µM; hit rate 77% among 6,200; AID 504607;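 active means mean inhibition at 8 µM reaching about 37%, which flags the compound as non-specific, limit read from the data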;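 further: p53-null SaOS-2 cells with luciferase driven by a doxycycline-inducible promoter; compound on cells about two nights before reading with doxycycline added after day one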
Starred values were filed as active, the others as inactive; . = no result shown.

SMILES	Gli-Sufu block	Jurkat NFkB inh	Mdm2-MdmX inh	Shn3 3UTR inh	697 NFkB inh	Mdm2 MdmX conf	Full FLuc ctr
O=C1NC(c2ccccc2)=C(c2ccccc2)C1=O	-2	.	.	9	.	.	.
O=C(COc1ccc([N+](=O)[O-])cc1)Nc1cc(C(=O)O)cc(C(=O)O)c1	3	0	6	-1	8	.	.
Cn1cc(-c2csc(C(O)c3ccc(F)c(F)c3)n2)cn1 (centres undefined)	.	.	.	6	.	.	.
CCCCn1c(N)c(N(CC(C)C)C(=O)CSc2nnc(C)n2-c2ccc(OC)cc2)c(=O)[nH]c1=O	-7	7	6	-6	13	.	.
O=c1[nH]c(CSc2ncnc3sc(-c4ccccc4)cc23)nc2ccccc12	10	-3	87*	-13	3	-12	.
CS(=O)(=O)N(CC(=O)Nc1ccccc1C(=O)N1CCCC1)c1ccccc1Br	0	13	26	-8	-14	.	.
O=C(Nc1nc2ccccc2n1CCOc1ccccc1)c1ccco1	19	-4	53*	9	-23	26	.
COc1ccc(-c2nnc(SCc3nc4ccccc4c(=O)[nH]3)o2)cc1	2	-32	73*	-1	-26	58*	105*
OC(CNC1CCCCC1)COCCOc1ccc(Br)cc1 (centres undefined)	26	1	30	-6	7	.	.
Cc1ccc(C2(C)NC(=O)N(CC(=O)NCCN3C(=O)S/C(=C\c4cccnc4)C3=O)C2=O)cc1 (centres undefined)	-10	.	.	-18	.	.	.
CCN(CC)S(=O)(=O)c1ccc2[nH]c(=O)cc(C(=O)Nc3ccccc3N3CCOCC3)c2c1	13	-10	-3	-8	12	.	.
CC(C)C(=O)Nc1ccc(NC(=O)c2ccc(COc3ccccc3)cc2)cc1	14	-11	72*	-17	-20	23	90*
Cc1cc(NC(=O)c2ccccc2)n(-c2nc3ccccc3[nH]2)n1	-6	1	39	5	4	.	.
Cc1cccc(NC(=S)NCCC(c2ccccc2)c2ccccc2)c1	1	2	53*	-5	-12	7	.
CC(O)CNc1nc2c(c(=O)n(C)c(=O)n2C)n1Cc1cccc(C(F)(F)F)c1 (centres undefined)	15	-5	0	12	-5	.	.
CO/N=C/C(=N\Nc1ccc(OC)cc1)C(=O)c1ccc(OC)cc1	-8	35	55*	6	17	52*	100*
CC(Oc1ccccc1F)C(=O)Nc1ccc2ccccc2c1 (centres undefined)	-2	-67	68*	-25	-182	63*	66*
COc1ccc(-c2ccc(=O)n(CC(=O)Nc3cccc(O)c3)n2)cc1OC	-2	-1	55*	7	-18	55*	108*
COCCNC(=S)N1CCC2CC1c1c(Cl)cccc12 (centres undefined)	.	.	.	-4	.	.	.
O=C(Cn1ncc(Cl)c(Cl)c1=O)Nc1ccc2c(c1)OCO2	-4	-1	100*	66	-2	83*	57*
O=C(COn1nnc2ccccc21)N1CCN(Cc2ccccc2)CC1	-29	-15	1	-8	-20	.	.
Cc1c(NC(=O)NC(=O)c2ccc(F)cc2)c(=O)n(-c2ccccc2)n1C	3	-6	9	-6	6	.	.
COc1ccccc1N=Nc1ccc(O)c2ncccc12	-2	-47	68*	25	-58	38	92*
Cc1cccc(C(=O)N[C@H](C(=O)Nc2ncc(C)s2)C(C)C)c1	-93	5	68*	-10	-30	64*	99*
CCOCCCNC(=O)c1cc2c(s1)-c1ccccc1SC2	7	-11	30	-31	10	.	.
SMILES	Gli-Sufu block	Jurkat NFkB inh	Mdm2-MdmX inh	Shn3 3UTR inh	697 NFkB inh	Mdm2 MdmX conf	Full FLuc ctr
NN1C(=O)NC(c2ccccc2)(c2ccccc2)C1=O	2	-8	-18	9	1	.	.
Cn1cc([N+](=O)[O-])c(C(=O)Nc2cc(Oc3cccnc3)cc([N+](=O)[O-])c2)n1	5	38	82*	.	29	7	.
CC(=O)c1c(C)[nH]c(C(=O)OC(C)C(=O)NC2CCCCC2)c1C (centres undefined)	.	.	.	11	.	.	.
CNC(=O)c1nc(C)c(C2(C)CC(c3cccc([N+](=O)[O-])c3)=NO2)s1 (centres undefined)	0	9	53*	-10	14	43*	57*
COc1ccc(CN(CCC(c2ccc(F)cc2)C2CCOC(C)(C)C2)C(=O)c2ccco2)cc1 (centres undefined)	23	5	76*	8	-1	53*	131*
CCOc1ccc(C(C)=O)cc1Cn1c(=O)oc2ccccc21	6	16	12	10	-11	.	.
Cc1cc(NC(=O)CSc2nc3c(sc4ccccc43)c(=O)n2CCc2ccccc2)n[nH]1	7	-4	62*	15	9	-6	.
CCN(Cc1nc2ccccc2c(=O)[nH]1)C(=O)c1cccc(S(=O)(=O)N2CCc3ccccc32)c1	2	14	-2	43	4	.	.
C=CCC[C@H](Cc1ccc(F)cc1)C(=O)OC[C@@H](Cc1c[nH]c2ccccc12)NC(=O)[C@@H](CC=C)CC(=O)N(CCO)Cc1ccccc1	23	1	86*	-6	4	13	.
Cn1c(Oc2ccc(Cl)cc2)c(C=O)c2ccccc21	-23	-7	50*	1	-23	41*	34
CCc1nc2ccc(C(=O)N3CCN(c4cccc(OC)c4)CC3)cc2nc1CC	-22	-7	64*	1	5	39	63*
COc1ccccc1-c1cc(C(F)(F)F)nc(S(=O)(=O)CCCC(=O)Nc2cc(C)on2)n1	1	27	100*	97*	-239	99*	33
O=C(NC(=S)Nc1ccc2c(c1)C(=O)c1ccccc1C2=O)c1ccc(F)cc1	.	-66	69*	.	-102	-69	.
